Among the test systems are DU-145 prostate; K-562 leukemia; MALME-3M melanoma; MDA-MB-231 breast; RXF 393 renal; SF-268 CNS; SF-295 CNS; SF-539 CNS; UACC-257 melanoma; M14 melanoma.
What all share (experiment): NCI-60 one-dose screen, 48 h (100 = growth as untreated, 0 = no growth, -100 = all killed)
Holding throughout (conditions): 10 µM unless noted

For 14 compounds, growth results are on record in PubChem BioAssay (NCI).

Molecules are shown by their SMILES. The panel holds about 83,000 compounds, 20% with a hit somewhere; the sample as a whole holds those more often.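 Activity criterion: percent growth below 10, measured after cells in 96-well plates were exposed to a single compound concentration for 48 hours.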 Unmarked numbers belong to inactive results. Activity calls are given as the source filed them.

In the case of `CCCCCCCCCCCC(=O)[O][Sn]([CH2]CCC)([CH2]CCC)[CH2]CCC`, the growth with DU-145 prostate was -98.7% (active); with K-562 leukemia it was -29.9% (active); in the test with MALME-3M melanoma it was -96.1% (active); in the test with MDA-MB-231 breast, -94.6% (active); in the test with RXF 393 renal, -72.4% (active); in the test on SF-268 CNS, -83.7% (active). Also, the growth is -83.8% (active) in the test with SF-295 CNS, -97.7% (active) in the test with SF-539 CNS, -96.5% (active) in the test on UACC-257 melanoma and -99.6% (active) with M14 melanoma.
For `COc1cc(CNCCCN2C(=O)c3ccc4c5c(ccc(c35)C2=O)C(=O)N(CCCNCc2cc(OC)c(OC)c(OC)c2)C4=O)cc(OC)c1OC`, the growth was -95.6% (active) with DU-145 prostate; 7.69% (active) in the test with K-562 leukemia; -87.1% (active) in the test on MALME-3M melanoma; -17.5% (active) in the test with MDA-MB-231 breast; -95.3% (active) with RXF 393 renal; -31.8% (active) in the test on SF-268 CNS. Moreover, the growth in the test on SF-295 CNS is -50.3% (active); in the test on SF-539 CNS, -86.9% (active); with UACC-257 melanoma, -93% (active); with M14 melanoma it was -89.8% (active).
With `CCN1CCN(c2ccc(Nc3ncc4ccc5ncn(C(C)C)c5c4n3)nc2)CC1`, the growth was -22.7% (active) with DU-145 prostate; 9.12% (active) in the test with K-562 leukemia; -34% (active) in the test with MALME-3M melanoma; 0.653% (active) in the test with MDA-MB-231 breast; -85.4% (active) with RXF 393 renal; -34.2% (active) in the test with SF-268 CNS. In addition, the growth in the test with SF-295 CNS was -17.8% (active); in the test with SF-539 CNS it was -75.8% (active); with UACC-257 melanoma, 0.866% (active); in the test on M14 melanoma, -23.8% (active).
For `O=C(COc1ccc(/C=C2\CSc3ccccc3C2=O)cc1)c1ccc(Cl)cc1`, the growth in the test on DU-145 prostate was 113%; with K-562 leukemia it was 99.2%; with MALME-3M melanoma, 98.7%; in the test with MDA-MB-231 breast, 97%; with RXF 393 renal it was 90.4%; in the test on SF-268 CNS, 104%. Besides, the growth with SF-295 CNS was 125%; in the test with SF-539 CNS, 106%; in the test on UACC-257 melanoma it was 121%; with M14 melanoma, 101%.
Turning to `COc1cc(/C=C/c2cc(/C=C/c3ccc(O)c(OC)c3)n(-c3ccccc3)n2)ccc1O`, the growth with DU-145 prostate is -45.7% (active); with K-562 leukemia, -15.5% (active); in the test on MALME-3M melanoma, -39% (active); in the test on MDA-MB-231 breast, 5.23% (active); in the test with RXF 393 renal it was -70% (active); in the test with SF-268 CNS, -12.5% (active). Moreover, the growth in the test with SF-295 CNS was -71.5% (active); in the test on SF-539 CNS, -39.8% (active); in the test on UACC-257 melanoma, 16%; in the test with M14 melanoma it was -56% (active).
On to `O=C(N/N=C/c1ccc2c(c1)OCO2)c1cnn2c1NC(c1ccccc1)C2` (stereo not given), for which the growth with DU-145 prostate is 60.9%; in the test on K-562 leukemia it was 29.8%; in the test on MALME-3M melanoma, 55.1%; in the test with MDA-MB-231 breast, 53.2%; with RXF 393 renal, 6.73% (active); with SF-268 CNS, 66%. In addition, the growth in the test on SF-295 CNS is 47.3%; in the test with SF-539 CNS, 59.1%; in the test with UACC-257 melanoma, 72.4%; with M14 melanoma, 42.7%.
As for `COc1cc(C2=NN(c3ccc(S(N)(=O)=O)cc3)C(c3ccc(Cl)cc3)C2)cc(OC)c1OC` (stereo not given), the growth in the test on DU-145 prostate is 65.9%; in the test with K-562 leukemia it was 18.7%; with MALME-3M melanoma, 85.7%; with MDA-MB-231 breast, 43.7%; in the test on RXF 393 renal, 34.8%; in the test on SF-268 CNS, 48.2%. The growth is 25% with SF-295 CNS, 69.1% in the test with SF-539 CNS, 57.5% with UACC-257 melanoma and 45.7% in the test on M14 melanoma.
Regarding `Cc1nc2cc(Nc3nc(Cl)nc(Nc4ccc(F)cc4)n3)ccc2n1Cc1ccccc1`, the growth in the test with DU-145 prostate was 64%; in the test on K-562 leukemia, 85.2%; in the test on MALME-3M melanoma, 107%; with MDA-MB-231 breast, 82.1%; in the test on RXF 393 renal it was 77.1%; in the test on SF-268 CNS, 91.1%. The growth in the test on SF-295 CNS was 96.4%; in the test with SF-539 CNS, 70.2%; in the test on UACC-257 melanoma, 89.7%; in the test on M14 melanoma, 109%.
As for `NC(=O)c1cccc(-n2ccc3cc(NC(=O)Nc4ccc(Cl)c(Cl)c4)ccc32)n1`, the growth is 83.7% with DU-145 prostate; 63.4% with K-562 leukemia; 85% with MALME-3M melanoma; 79.1% in the test on MDA-MB-231 breast; 6.33% (active) with RXF 393 renal; 83% in the test on SF-268 CNS. The growth in the test with SF-295 CNS was 68.8%; in the test with SF-539 CNS it was 64.1%; in the test on UACC-257 melanoma, 89.9%; in the test on M14 melanoma, 78%.
As for `COc1cc2cc(Oc3ccc(NC(=O)Nc4cccc(C(F)(F)F)c4)cc3)c(C)nc2cc1OCCN1CCCCC1`, the growth in the test on DU-145 prostate was -94.1% (active); in the test with K-562 leukemia, -49.7% (active); with MALME-3M melanoma it was -88.5% (active); in the test on MDA-MB-231 breast, -86.8% (active); with RXF 393 renal it was -70.6% (active); in the test with SF-268 CNS it was -78.4% (active). For the same compound, the growth in the test on SF-295 CNS is -57.4% (active); in the test on SF-539 CNS it was -92.4% (active); with UACC-257 melanoma, -68.9% (active); with M14 melanoma, -64.1% (active).
For `CC(C)NCC(O)COc1ccc(CCOCC2CC2)cc1` (stereo not given), the growth in the test with DU-145 prostate is 111%; in the test with K-562 leukemia, 97.6%; in the test on MALME-3M melanoma, 103%; in the test on MDA-MB-231 breast, 99.6%; in the test on RXF 393 renal it was 97.1%; in the test on SF-268 CNS, 108%. Moreover, the growth is 108% in the test with SF-295 CNS, 107% in the test with SF-539 CNS, 108% in the test with UACC-257 melanoma and 96.6% with M14 melanoma.
Take `Cc1cc(Cl)c2c(Cl)ccc(Cl)c2n1`: the growth was 112% in the test with DU-145 prostate; 97.6% in the test on K-562 leukemia; 105% in the test on MALME-3M melanoma; 119% in the test with MDA-MB-231 breast; 118% in the test with RXF 393 renal; 99.1% with SF-268 CNS. Also, the growth in the test with SF-295 CNS is 96.9%; with SF-539 CNS, 97.5%; in the test with UACC-257 melanoma, 102%; in the test on M14 melanoma, 101%.
As for `COc1ccccc1CNCCCCCCCCCCCCN1C(=O)c2ccc3c4c(ccc(c24)C1=O)C(=O)N(CCCCCCCCCCCCNCc1ccccc1OC)C3=O`, the growth in the test on DU-145 prostate is 51.2%; with K-562 leukemia it was 35.2%; in the test on MALME-3M melanoma, 97.6%; in the test with MDA-MB-231 breast, 64.1%; with RXF 393 renal, -69.6% (active); in the test on SF-268 CNS it was 69.4%. Besides, the growth with SF-295 CNS was 49.4%; with SF-539 CNS it was 1.92% (active); in the test on UACC-257 melanoma it was 113%; in the test with M14 melanoma, 80.2%.
Take `Cn1cc(C(=O)NCCC(=N)N)cc1NC(=O)CN=C(N)N`: the growth with DU-145 prostate is 104%; in the test with K-562 leukemia it was 134%; in the test with MALME-3M melanoma, 106%; with MDA-MB-231 breast it was 94.1%; in the test with RXF 393 renal it was 114%; with SF-268 CNS, 112%. In addition, the growth in the test on SF-295 CNS is 110%; in the test with SF-539 CNS, 104%; with UACC-257 melanoma, 99.9%; in the test with M14 melanoma, 94.2%.
